Source: PubChem (several laboratories)
SKKanGAS inh = blocks kanamycin growth of S. pyogenes SKKanGAS strain; AID 1662; 300,000 tested, 1.3% active; BacTiter-Glo, 6 h; inhibition, % at 7.5 µM;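 active = mean replicate score, as percent of positive control median, at least 50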;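 also: strain carries kanamycin resistance gene driven by streptokinase promoter and grows in 40 µg/ml kanamycin; loss of luminescence reflects streptokinase promoter inhibition or plain growth inhibition; 0% = median of DMSO wells and 100% = positive control at its reference dose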
TIM10 inh = TIM10 yeast growth inhibition | 330,000 tested, 1.4% active | inhibition, % at 10 µM | S. cerevisiae TIM10 strain growth, BacTiter-Glo luminescence, 24 h | AID 463195;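 active = inhibition of 40% or more at the single tested concentration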;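 also: wild-type TIM10 isogenic control strain grown at permissive 25 °C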
PfHsp90 set2 = growth inhibition of yeast expressing Plasmodium Hsp90. inhibition, % at 9.4 µM. 310,000 tested, 0.32% active. S. cerevisiae expressing PfHsp90, BacTiter-Glo ATP, 48 h; yeast lacking PDR1 and PDR3 efflux regulators;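 active = every replicate shows inhibition above about 80%, whatever the replicate mean, limit read from the data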;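 also: 0% = DMSO neutral controls and 100% = 20 µM radicicol positive controls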
NALP3 yeast inh = inhibitors of NALP3 inflammasome in yeast | AID 2825 | 330,000 tested, 0.39% active | Yeast reconstituted NLRP3/ASC/caspase-1, beta-gal luminescence, 24 h | inhibition, % at 10 µM;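 active = inhibition of 50% or more; inactive = inhibition below 50%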;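 also: plate controls were induced DMSO wells for no effect and uninduced yeast grown without galactose for full effect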
tim10-1 inh = inhibits growth of tim10-1 mutant yeast; S. cerevisiae tim10-1 ts strain growth, BacTiter-Glo, 24 h; inhibition, % at 20 µM; 330,000 tested, 2.2% active;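 active = inhibition of at least 40%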;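 also: mutant grown at 25 °C; 0% = DMSO wells with yeast and 100% = wells holding no yeast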
tim23-1 inh = tim23-1 yeast growth inhibition; S. cerevisiae tim23-1 growth, BacTiter-Glo luminescence, 24 h; inhibition, % at 20 µM; 330,000 tested, 1.3% active; AID 463212;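 active = growth inhibition of the mutant yeast at or above 50%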;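 also: temperature-sensitive mutant grown at 25 °C; plate controls were DMSO-treated mutant yeast for no effect and medium wells lacking yeast for full effect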
tim23-1 confirm = confirmation of tim23-1 mutant yeast growth inhibitors; shares compounds with tim23-1 inh; S. cerevisiae tim23-1 growth, BacTiter-Glo luminescence, 24 h; inhibition, % at 20 µM; 4,400 tested, 83% active; AID 463218;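 active = inhibition above about 39% in either of two replicate wells at 20 µM, limit read from the data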;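 also: temperature-sensitive tim23-1 mutant grown at 25 °C; 0% = DMSO wells with yeast and 100% = medium wells without yeast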
* hit, by the source's call; · = no result given. An excerpt weighted towards active compounds, which were near 4.6% of everything screened.

SMILES	SKKanGAS inh	TIM10 inh	PfHsp90 set2	NALP3 yeast inh	tim10-1 inh	tim23-1 inh	tim23-1 confirm
O=C1c2ccccc2NC(c2ccc(-c3ccc(C(F)(F)F)cc3)o2)N1O (stereo unspecified)	·	8	101*	4	-14	65*	59*
COc1cc(C(=O)NCCC(=O)NC2CCCCCCC2)cc(OC)c1OC	-2	7	-19	3	10	56*	14
Cc1ccc(CSc2nnc(-c3cccc(S(=O)(=O)N4CCOCC4)c3)n2CC(C)C)cc1	-1	20	4	0	17	28	·
COc1ccc(/C(C)=N/NC(=O)c2nnn(-c3nonc3N)c2CN(C)c2ccccc2)cc1	-2	2	8	15	26	8	·
CC1(C)Cc2cccc(OCC(=O)Nc3cccnc3Cl)c2O1	-2	7	4	2	20	-3	·
Cc1cc(C)c2c(N)c(C(=O)Nc3ccccc3F)sc2n1	3	3	15	35	-15	26	·
CC(C)(C)c1cc(CCC(=O)NNC(=O)c2ccco2)cc(C(C)(C)C)c1O	23	-1	-14	18	9	23	·
CC(=O)c1ccccc1OC(=O)COc1ccc(Cl)cc1C	8	25	-19	-4	21	54*	46*
